Measurements taken from PubChem BioAssay AID488890 (Southern Research Specialized Biocontainment Screening …, 2010).
Screen size: about 320,000 compounds; about 1,300 (0.41%) were called active. Roughly 3% stayed inconclusive and do not appear here. No rule for the calls is given here. Not all results are given here. Results with a measured potency or affinity are listed apart.

Experiment: growth inhibition of non-replicating M. tuberculosis (AID 488890);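 also: plate controls were DMSO cells for no effect and high antibiotic wells for full effect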
Conditions: Mycobacterium tuberculosis non-replicating, at 25 µM, stronger effect = higher value
`CC1(C)CN(c2ccc(Br)cc2Br)C1=O` showed an inhibition of 8.63%. `CCOC(=O)N1CCN(S(=O)(=O)c2ccc(C(=O)N(CCCN(C)C)c3nc4cc(OC)ccc4s3)cc2)CC1` gave an inhibition of 8.58%. Compound `Oc1ccc(CNc2ccccc2F)c2cccnc12` has an inhibition of 38.5%. For `OCc1ccc(O)c2ncccc12`, the inhibition was 26%. `CCCn1c(C(C)Nc2nc(-c3ccc(C)cc3)cs2)nc2cc(Cl)c(Cl)cc21` (configuration not stated) gave an inhibition of 17.9%. Work on `COc1ccccc1NC(=O)Cn1cnc2sc(C(=O)Nc3cc(OC)c(OC)c(OC)c3)c(C)c2c1=O` yielded an inhibition of -13%. Work on `Cc1ccc(NC(=S)N2CCC(NC(=O)C3CCCCC3)CC2)cc1C` yielded an inhibition of -8.16%. In the case of `Cc1nn(CC(=O)NCc2cc3ccccc3[nH]2)c(C)c1[N+](=O)[O-]`, the inhibition is reported as -11.5%. `O=C(CNC(=O)c1ccco1)NCC(=O)OCc1ccc(C(=O)Oc2ccc(Cl)cc2)cc1` showed an inhibition of 5.36%. In the case of `O=C(Nc1ccc(OC(=O)c2ccco2)cc1)c1ccco1`, the inhibition is reported as 53.6%. With `O=C(CNC(=O)c1ccco1)OCc1ccc(C(=O)c2ccccc2)cc1` the inhibition was 74.7%. In the case of `COC(=O)c1ccc(NC(=O)c2ccc(NC(=O)c3ccco3)cc2)cc1`, the inhibition is reported as 9.4%. `O=C(CCN1C(=O)/C(=C\c2ccccc2)SC1=S)NNC(=O)c1ccccc1O` showed an inhibition of -13.1%. In the case of `CN(C)CCCNC1CS(=O)(=O)CC1O` (configuration not stated), the inhibition is reported as -14.7%. Compound `CCOC(=O)C1=C(C)NC2=C(C(=O)CC(C)(C)C2)C1c1ccc2c(c1)CCCN2C` (configuration not stated) has an inhibition of 58.9%. Work on `COCCN1C(=O)/C(=C/c2c(OC)cc(OC)cc2OC)C(=O)N(c2ccccc2)C1=O` yielded an inhibition of 2.58%. In the case of `Cc1cccc(NC(=O)CC(=O)Nc2cccc(C)c2)c1`, the inhibition is reported as 17.8%. For `CCOC(=O)c1c(NC(C)=O)sc2c(OC)c(Br)ccc12`, the inhibition was 3.98%. Compound `CCOC(=O)c1c(NC(C)=O)sc2c(O)c(Br)ccc12` has an inhibition of 33.9%. Compound `Cc1onc(-c2c(F)cccc2Cl)c1C(=O)N(Cc1ccccc1)C(C)C` has an inhibition of 7.25%. In the case of `CC1CC(C)CN(S(=O)(=O)c2ccc3oc(=O)ccc3c2)C1` (configuration not stated), the inhibition is reported as -8.91%. Work on `COC(=O)c1ccccc1NC(=O)CCCn1nc([N+](=O)[O-])cc1C` yielded an inhibition of 1.55%. In the case of `CC1CCC(NC(=O)c2cc3ccccc3cc2O)CC1` (configuration not stated), the inhibition is reported as 38.1%. `COC(=O)c1cc2c(C)c(C)c3ccccn3c-2c1C(=O)OC` showed an inhibition of 2.38%. With `CC(C)OC(=O)c1cccc2c1C(=O)c1ccccc1-2` the inhibition was 1.02%. With `Cc1cc(C(=O)CCC(=O)Nc2ncccc2C)c(C)s1` the inhibition was 25.8%. For `CS(=O)(=O)N1CCc2cc(S(=O)(=O)Nc3ccc4c(c3)OCCO4)ccc21`, the inhibition was 5.57%. With `CCOc1ccc(C(=O)Nc2nnn(CC)n2)cc1` the inhibition was -19.1%. `CCn1nnc(NC(=O)COc2ccc([N+](=O)[O-])cc2)n1` showed an inhibition of 15.6%. Work on `Cc1ccc(OCC(=O)Nc2nnn(C)n2)c(C)c1` yielded an inhibition of -10.8%. Compound `Cc1cccc(OCC(=O)Nc2nnn(C)n2)c1C` has an inhibition of 7.29%. `NC(N)=NS(=O)(=O)c1ccc(NC(=S)NC(=O)c2ccc(Br)cc2)cc1` showed an inhibition of 2.25%. `CN(C)CCC#CC1(O)c2ccccc2-c2ccccc21` gave an inhibition of -5.2%. Compound `CCc1ccc(CNC(=O)c2ccc3nc(C4CCCCC4)oc3c2)nc1` has an inhibition of 56.5%. With `O=C1c2ccccc2C(=O)N1CC#CCN1CCN(C(c2ccccc2)c2ccccc2)CC1` the inhibition was -1.98%. In the case of `c1ccc(CCc2nc(-c3cccnc3)no2)cc1`, the inhibition is reported as 20%. Work on `c1ccc(Cc2nc(-c3ccccn3)no2)cc1` yielded an inhibition of 16.8%. In the case of `c1ccc(-c2noc(CC3CCCCC3)n2)cc1`, the inhibition is reported as 69.6%. `c1ccc(-c2noc(C3CCCCC3)n2)nc1` gave an inhibition of 18.3%. With `CC(=O)CC1=NC(C)(C)Cc2ccccc21` the inhibition was 0.57%. With `c1ccc(CNc2ccc3ccccc3n2)nc1` the inhibition was 21.1%. `COc1cc2c(cc1NC(=O)COC(=O)C1CC(=O)N(Cc3ccco3)C1)oc1ccccc12` (configuration not stated) showed an inhibition of 6.37%. In the case of `Cc1ccc(-n2c(-c3ccncc3)nnc2-c2cccs2)cc1`, the inhibition is reported as -0.27%. `COc1ccccc1N1CCN(C(=O)c2ccc(Br)s2)CC1` gave an inhibition of 70.2%. `COc1ccccc1N1CCN(C(=O)c2cc(C(=O)N3CCN(c4ccccc4OC)CC3)cc([N+](=O)[O-])c2)CC1` showed an inhibition of 12.5%. `O=C(c1cccc([N+](=O)[O-])c1)N1CCN(c2cccc(Cl)c2)CC1` gave an inhibition of 38.1%. `O=C(c1ccc([N+](=O)[O-])s1)N1CCN(c2ccccc2)CC1` showed an inhibition of -13.2%. With `NC(=O)CCn1ccc2ccccc21` the inhibition was 2.82%. Compound `Cc1cc(C)n(C(=O)c2ccc(C)c(S(=O)(=O)N3CCCCC3)c2)n1` has an inhibition of -9.14%. For `Cc1ccc(C(C)C)cc1OCC(=O)NNC(=O)Nc1ccccc1`, the inhibition was -5.51%. `COc1ccc(C(=O)NNC(=O)C(=O)Nc2ccc(C)c(Cl)c2)cc1` showed an inhibition of 73%. With `Cc1c(Cl)cccc1NC(=O)CNC(=O)c1ccccc1F` the inhibition was 17.3%. `Cc1c(Cl)cccc1NC(=O)CCC(=O)NNC(=O)c1ccccc1Cl` showed an inhibition of 3.92%. For `Cc1cc(NC(=O)c2ccccc2C)ccc1NC(=O)c1ccccc1Cl`, the inhibition was -10.5%. Work on `Cc1ccc(S(=O)(=O)NCC(=O)NCC(=O)OCc2c(F)cccc2Cl)cc1` yielded an inhibition of -16.7%. Compound `COC(=O)c1c(NC(=O)c2cccc([N+](=O)[O-])c2)sc(C(N)=O)c1C` has an inhibition of 51.4%. Compound `COc1cc(/C=N/NC(=O)c2ccc(N)cc2)ccc1OC(=O)c1cccc(C)c1` has an inhibition of 35.7%. In the case of `CCN(C(=O)COC(=O)c1cc2ccccc2cc1O)C1CCS(=O)(=O)C1` (configuration not stated), the inhibition is reported as 9.53%. With `CCNC(=O)/N=C1/NC(=O)C(C(C)C)O1` (configuration not stated) the inhibition was 0.48%. For `CC(C)CC(NC(N)=O)C(=O)Nc1ccc(Cl)c(Cl)c1` (configuration not stated), the inhibition was 13.8%. Compound `CC(C)(C)NC(=O)Cn1cc(C(=O)c2ccccc2F)c2ccccc21` has an inhibition of 0.38%. With `CN=Cc1nc(-c2ccccc2)oc1O` the inhibition was 10.9%. `CCCCOc1ccc(-c2nc(/C=N/c3nccs3)c(O)o2)cc1` showed an inhibition of 62.2%. `O=C(O)CN(Cc1ccccc1)S(=O)(=O)c1ccc2c(c1)OCCO2` gave an inhibition of -8.61%. In the case of `CC1CN(C(=O)c2ccc(COc3ccc(C(C)C)cc3)o2)CC(C)O1` (configuration not stated), the inhibition is reported as 54.3%. Work on `COc1ccc(NC(C)=O)cc1NC(=O)CSc1nnc(-c2ccc(F)cc2)n1N` yielded an inhibition of -6.88%. In the case of `O=[N+]([O-])c1ccc(NC(=S)N2CCc3ccccc3C2)cc1`, the inhibition is reported as -1.08%. Compound `CC[n+]1c(/C=C(/C)SC)sc2ccccc21` has an inhibition of 67%. With `CC[n+]1c(/C=C(\C)SC)sc2ccccc21` the inhibition was 0.12%. `CCn1c(N2CCN(C(=S)NCCc3ccccc3)CC2)nc2ccccc21` gave an inhibition of 63.9%. Work on `COc1ccc2[nH]c(C)c(CCNCc3cn(C)c4ccccc34)c2c1` yielded an inhibition of 60.3%. `Cc1[nH]c2ccc(OC(F)(F)F)cc2c1CCNCc1cccc([N+](=O)[O-])c1` showed an inhibition of 77.6%.
